The record followed here is PubChem BioAssay.

Active and inactive are the calls of the source. Unless noted, how the calls were made is not given here.

Experiment [1] can be described thus: compounds binding Alexa647 anti-His antibody – biochemical, small-molecule microarray, 635 nm fluorescence, artefact control for SMM control protein annotation, primary screen (AID 1128).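 Further: score merges feature fluorescence with signal-to-noise for each printed compound spot.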 To be noted: higher = more signal.
The subject of experiment [2] is Human papillomavirus type 1a E7 protein (residues 1-88). The experiment can be described thus: HPV1a E7 small-molecule binders, primary screen, biochemical, small-molecule microarray, residues 1-88, 635 nm (AID 1129). The conditions noted are these: small-molecule microarray binding, fluorescence 635 nm; higher = more signal.
Experiment [3] addresses Focal adhesion kinase 1 (Homo sapiens) (UniProt Q05397). In words: PTK2 protein binding on printed compound slides – biochemical, small-molecule microarray, 635/667 nm fluorescence, BSA, DTT, primary screen (AID 1130).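 Further: composite of spot emission at 667 nm and signal to noise over triplicate slides.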 The conditions noted are these: 635 nm fluorescence, higher = more signal.
For experiment [4], the system named is Fibrinogen (Alexa647-labelled). The experiment can be described thus: Alexa647-fibrinogen binding to printed small molecules – biochemical, small-molecule microarray, 635/667 nm fluorescence, artefact control for SMM control-protein annotation, profiling panel (AID 1131).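 Further: z-score merges 667 nm fluorescence with per-spot signal-to-noise over triplicate slides.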 To be noted: fibrinogen-A647 binding fluorescence, higher = more signal.
The target in experiment [5] is Follistatin (Homo sapiens) (UniProt P19883). The experiment can be described thus: FST protein binding to printed compounds – biochemical, small-molecule microarray, 635/667 nm fluorescence, primary screen (AID 1132). The conditions noted are these: 635 nm fluorescence, higher = more signal.
For experiment [6], the target named is Fibroblast growth factor 2 (Homo sapiens) (UniProt P09038). In words: basic fibroblast growth factor binding to printed compounds – biochemical, small-molecule microarray, 635/667 nm fluorescence, primary screen (AID 1133). To be noted: FGF2, fluorescence 635/667, higher = more signal.
Experiment [7] is described as follows: JC-1 mitochondrial potential readout, lung cancer cells – cell-based, A549, JC-1 fluorescence, basal, 24 h, 100 nL, profiling panel (AID 1138).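 Further: A549 lung adenocarcinoma cells under basal conditions with no added stimulus; test concentration not given here.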 The conditions noted are these: higher = more signal.
A further experiment relates to Lefty1. The experiment can be described thus: Lefty1 protein binding to printed compounds – biochemical, small-molecule microarray, 635/667 nm fluorescence, primary screen (AID 1139). To be noted: fluorescence 635/667, higher = more signal.
Experiment [8] concerns wheat germ agglutinin (Triticum aestivum), Alexa647-labelled. The experiment can be described thus: Alexa647-WGA lectin binding to printed small molecules – biochemical, small-molecule microarray, 635/667 nm fluorescence, artefact control for SMM control-protein annotation, profiling panel (AID 1140).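 Further: score merges 667 nm feature emission with signal to noise over triplicate slides.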 To be noted: WGA-A647 binding, 635 nm fluorescence, higher = more signal.
Experiment [9] concerns the target Luciferin 4-monooxygenase (Photinus pyralis) (UniProt P08659). In words: inhibition of purified Photinus pyralis luciferase – biochemical, luminescence, purified enzyme, 2006 set, primary screen (AID 1141).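 Further: cell-free assay with purified firefly luciferase at 100 ng per well in PBS; test concentration not given here.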 To be noted: purified firefly luciferase, SteadyGlo luminescence, 30 min; higher = more signal, called active from +8 up or from −8 down.
Experiment [10] relates to Wnt5a (protein binding on small-molecule microarray). The experiment can be described thus: small molecules binding Wnt5a protein – biophysical, small-molecule microarray, 635/667 nm fluorescence, primary screen (AID 1142).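 Further: fluorescence read at 667 nm with signal to noise per printed feature.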 To be noted: 635 nm fluorescence, higher = more signal.
Experiment [11] can be described thus: ATP-based viability of Huh7 replicon cells – cell-based, CellTiter-Glo luminescence, basal, 48 h, cytotoxicity control for HCV replication inhibitor project, primary screen (AID 1143).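 Further: Huh7 hepatoma cells carrying a hepatitis C replication reporter with no stimulus; test concentration not given here.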 The conditions noted are these: higher = more signal, called active from +8 up or from −8 down. For orientation: Replicon systems follow genome replication, usually without infectious particles.

The nature of experiment [12]: Pseudomonas biofilm growth suppression – PAO1 strain, BacTiter-Glo luminescence, LB-PBS, primary screen (AID 1144). To be noted: P. aeruginosa PAO1 biofilm, 12 h, higher = more signal.
Experiment [13] can be described thus: basal CRE-LacZ reporter activity in PC12 – cell-based, unstimulated, primary screen (AID 1145). To be noted: no forskolin, luminescence, 4.5 h, higher = more signal, called active from +8 up or from −8 down.
Experiment [14] can be described thus: forskolin-driven CRE-LacZ activity in PC12 – cell-based, CRE-LacZ reporter, forskolin-stimulated, primary screen (AID 1146).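 Further: PC12 cells with 6xCRE LacZ reporter stimulated by forskolin 10 µM; beta-galactosidase reporter signal reflecting CREB driven transcription.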 To be noted: luminescence, 4.5 h, higher = more signal, called active from +8 up or from −8 down.
The target in experiment [15] is Streptavidin (Streptomyces avidinii) (UniProt P22629). The experiment can be described thus: compounds binding control protein streptavidin – biophysical, small-molecule microarray, 635/667 nm fluorescence, artefact control for SMM compound annotation, primary screen (AID 1147).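 Further: signal reflects streptavidin binding to arrayed compounds as a control protein.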 To be noted: higher = more signal.
Experiment [16] is described as follows: probe aInhba binding on compound microarray – biochemical, small-molecule microarray, 635/667 nm fluorescence, primary screen (AID 1148).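 Further: score merges 667nm spot fluorescence with signal-to-noise for antibody binding to printed compounds.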 The conditions noted are these: higher = more signal.
Experiment [17] concerns the target Torsin-1A (Homo sapiens) (UniProt O14656). In words: TOR1A wild-type binding on microarray – cell lysate, small-molecule microarray, lysate, 635/667 nm, primary screen (AID 1149). The conditions noted are these: COS7 hTOR1A-WT lysate, 635 nm fluorescence, higher = more signal.
For experiment [18] the target is unchanged. In words: torsin A mutant lysate binding on microarrays – cell lysate, small-molecule microarray, COS7 lysate, 635/667 nm fluorescence, primary screen (AID 1150).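 Further: score pools 667 nm emission and signal to noise measuring lysate protein binding.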 To be noted: COS7 hTOR1A mutant lysate, 635 nm fluorescence, higher = more signal.
For experiment [19], the system named is Sonic hedgehog protein (Shh). The experiment can be described thus: Sonic hedgehog microarray binding compounds – biochemical, small-molecule microarray, 635/667 nm fluorescence, primary screen (AID 1151).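 Further: Shh protein binding to compounds spotted on small-molecule microarray slides; score combines spot fluorescence intensity with signal-to-noise across triplicate slides.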 The conditions noted are these: 635 nm fluorescence, higher = more signal.

Sequence of Luciferin 4-monooxygenase (Photinus pyralis) (P08659 whole entry, looked up): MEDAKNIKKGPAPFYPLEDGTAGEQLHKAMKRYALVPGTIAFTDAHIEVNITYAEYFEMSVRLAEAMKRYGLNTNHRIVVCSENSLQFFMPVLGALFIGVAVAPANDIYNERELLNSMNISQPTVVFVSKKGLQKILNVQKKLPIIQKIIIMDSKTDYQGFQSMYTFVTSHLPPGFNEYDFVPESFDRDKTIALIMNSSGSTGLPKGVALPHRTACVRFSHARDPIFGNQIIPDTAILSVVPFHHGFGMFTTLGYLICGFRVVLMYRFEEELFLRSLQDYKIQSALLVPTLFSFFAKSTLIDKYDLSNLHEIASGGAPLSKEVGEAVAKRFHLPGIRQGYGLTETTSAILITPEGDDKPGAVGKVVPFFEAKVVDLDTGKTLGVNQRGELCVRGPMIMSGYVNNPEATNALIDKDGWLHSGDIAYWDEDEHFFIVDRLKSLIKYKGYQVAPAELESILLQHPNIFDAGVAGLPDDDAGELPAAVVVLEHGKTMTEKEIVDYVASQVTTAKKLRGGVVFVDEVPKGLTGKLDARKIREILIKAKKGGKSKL
Sequence of Fibroblast growth factor 2 (Homo sapiens) (P09038 whole entry, looked up): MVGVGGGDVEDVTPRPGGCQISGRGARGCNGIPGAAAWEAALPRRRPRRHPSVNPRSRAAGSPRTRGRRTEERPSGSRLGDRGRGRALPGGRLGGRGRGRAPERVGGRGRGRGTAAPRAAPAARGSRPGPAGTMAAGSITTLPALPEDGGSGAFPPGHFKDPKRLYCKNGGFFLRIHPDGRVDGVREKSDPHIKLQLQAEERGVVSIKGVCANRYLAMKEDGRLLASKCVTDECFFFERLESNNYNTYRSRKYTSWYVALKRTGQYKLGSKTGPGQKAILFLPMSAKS
Sequence of Torsin-1A (Homo sapiens) (O14656 whole entry, looked up): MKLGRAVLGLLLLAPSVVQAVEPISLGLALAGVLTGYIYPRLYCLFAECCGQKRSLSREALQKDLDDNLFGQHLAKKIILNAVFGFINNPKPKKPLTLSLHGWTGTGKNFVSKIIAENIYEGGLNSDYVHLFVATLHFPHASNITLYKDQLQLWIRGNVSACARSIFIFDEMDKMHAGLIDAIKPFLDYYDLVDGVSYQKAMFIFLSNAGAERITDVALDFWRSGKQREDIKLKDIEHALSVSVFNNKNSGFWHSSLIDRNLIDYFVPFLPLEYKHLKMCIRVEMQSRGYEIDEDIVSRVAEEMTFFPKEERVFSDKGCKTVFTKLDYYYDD
Sequence of Streptavidin (Streptomyces avidinii) (P22629 whole entry, looked up): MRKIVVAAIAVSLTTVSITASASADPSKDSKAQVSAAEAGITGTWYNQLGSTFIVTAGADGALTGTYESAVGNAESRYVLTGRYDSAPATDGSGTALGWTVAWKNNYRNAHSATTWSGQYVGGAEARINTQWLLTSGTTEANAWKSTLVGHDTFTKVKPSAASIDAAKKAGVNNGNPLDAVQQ
Sequence of Follistatin (Homo sapiens) (P19883 whole entry, looked up): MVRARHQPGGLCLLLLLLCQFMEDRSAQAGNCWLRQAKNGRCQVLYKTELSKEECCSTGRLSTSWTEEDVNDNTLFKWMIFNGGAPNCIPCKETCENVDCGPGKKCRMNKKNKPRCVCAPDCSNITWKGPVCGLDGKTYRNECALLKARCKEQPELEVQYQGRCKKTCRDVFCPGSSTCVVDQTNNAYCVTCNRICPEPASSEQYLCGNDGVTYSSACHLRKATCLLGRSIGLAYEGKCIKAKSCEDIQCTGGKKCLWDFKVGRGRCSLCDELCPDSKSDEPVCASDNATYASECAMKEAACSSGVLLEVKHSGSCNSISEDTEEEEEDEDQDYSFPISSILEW
Sequence of Focal adhesion kinase 1 (Homo sapiens) (Q05397 whole entry, looked up): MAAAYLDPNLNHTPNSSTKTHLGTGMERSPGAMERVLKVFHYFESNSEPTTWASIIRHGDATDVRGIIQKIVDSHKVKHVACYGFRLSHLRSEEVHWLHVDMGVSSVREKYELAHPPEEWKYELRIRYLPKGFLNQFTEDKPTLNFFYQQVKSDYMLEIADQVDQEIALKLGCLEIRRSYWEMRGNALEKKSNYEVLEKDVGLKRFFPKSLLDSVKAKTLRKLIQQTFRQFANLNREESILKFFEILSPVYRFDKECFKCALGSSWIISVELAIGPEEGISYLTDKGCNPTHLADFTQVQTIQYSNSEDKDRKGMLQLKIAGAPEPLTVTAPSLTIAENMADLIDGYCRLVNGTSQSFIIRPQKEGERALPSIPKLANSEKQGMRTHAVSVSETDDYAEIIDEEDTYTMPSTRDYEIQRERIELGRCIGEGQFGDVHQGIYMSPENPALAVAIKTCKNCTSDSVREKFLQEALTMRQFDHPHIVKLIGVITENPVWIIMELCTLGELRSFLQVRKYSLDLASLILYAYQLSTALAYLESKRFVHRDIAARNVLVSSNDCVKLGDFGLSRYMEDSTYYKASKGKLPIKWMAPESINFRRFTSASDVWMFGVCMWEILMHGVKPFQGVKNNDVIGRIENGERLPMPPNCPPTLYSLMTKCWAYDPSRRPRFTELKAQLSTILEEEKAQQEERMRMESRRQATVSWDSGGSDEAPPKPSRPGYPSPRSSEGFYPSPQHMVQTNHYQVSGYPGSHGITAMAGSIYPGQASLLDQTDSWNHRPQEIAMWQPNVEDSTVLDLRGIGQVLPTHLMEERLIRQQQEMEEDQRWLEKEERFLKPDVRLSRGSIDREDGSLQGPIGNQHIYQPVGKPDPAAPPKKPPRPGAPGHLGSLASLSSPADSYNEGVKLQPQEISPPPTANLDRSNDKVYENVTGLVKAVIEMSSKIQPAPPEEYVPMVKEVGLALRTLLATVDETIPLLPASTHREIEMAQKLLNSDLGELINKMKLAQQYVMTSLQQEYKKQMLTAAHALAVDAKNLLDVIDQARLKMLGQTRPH

In the case of `COCCOC(=O)N1C(=O)[C@@]2(c3cc(C#CCNC(N)=O)ccc31)[C@H](C(=O)N1CCN(c3ncccn3)CC1)[C@H]1C(=O)O[C@H](c3ccccc3)[C@H](c3ccccc3)N1[C@@H]2c1ccccc1OCCO`, the composite z-score was determined as 1.24 in experiment [1]; 1.07 in experiment [2]; 0.261 in experiment [3]; 0.797 in experiment [4]; 1.37 in [5]; 0.406 in [6]. In addition, the composite z-score in the experiment with Lefty1 turned out to be 0.889; in experiment [8], 0.749; in experiment [10], 0.518; in experiment [15] it was 0.605; in experiment [16] it was 0.0184; in the experiment with Torsin-1A (Homo sapiens) [17] it was 0.223. Besides, the figures for the composite z-score (in the experiment with Torsin-1A (Homo sapiens) [18]; in [19]) were 0.416 and 0.692, respectively. For the same compound, the z-score in [7] is -1.55; in experiment [9] it was 1.05 (inactive); in experiment [11], -1.32 (inactive); in experiment [12], -0.94 (inactive); in [13], -0.141 (inactive); in [14], -0.44 (inactive).
For the compound `COc1ccc(C#Cc2ccc3c(c2)[C@]2(C(=O)N3)[C@H](c3ccc(O)cc3)N3[C@H](c4ccccc4)[C@H](c4ccccc4)OC(=O)[C@H]3[C@@H]2C(=O)N2CCCCCCC2)cc1`, the composite z-score in [1] was determined as 0.477; in experiment [2] it was 1.22; in experiment [3] it was 0.75; in experiment [4] it was 0.702; in experiment [5], 1.49; in experiment [6] it was 1.02. Further, the composite z-score came to 1.61 in the experiment with Lefty1; 1.35 in [8]; 1.12 in [10]; 1.9 in experiment [15]; 1.43 in [16]; 1.55 with Torsin-1A (Homo sapiens) [17]. In addition, the composite z-score with Torsin-1A (Homo sapiens) [18] is 1.43; in experiment [19], 2.09. The z-score in experiment [7] was -0.067; in [9], -1.78 (inactive); in experiment [11], -3.96 (inactive); in experiment [12], -1.42 (inactive); in experiment [13] it was 0.0653 (inactive); in experiment [14], -0.648 (inactive).
For the compound `COC(=O)c1ccc(C23CC2(C(NP(=O)(c2ccccc2)c2ccccc2)c2ccccc2)C3)cc1` (stereo not given), the composite z-score in [1] is 2.12; in experiment [2] it was 1.14; in [3] it was 1.2; in experiment [4], 0.984; in experiment [5], 1.11; in [6], -0.575. Further, the composite z-score with Lefty1 is -0.414; in experiment [8], 1.15; in experiment [10] it was 0.211; in experiment [15] it was 1.7; in experiment [16], 0.178; with Torsin-1A (Homo sapiens) [17], 0.862. Moreover, the composite z-score with Torsin-1A (Homo sapiens) [18] was 1.64; in experiment [19], -0.803. For the same compound, the z-score in experiment [7] is 2.44; in experiment [9], -5.98 (inactive); in experiment [11], -2.07 (inactive); in [12] it was 0.523 (inactive); in [13], -1.14 (inactive); in experiment [14], -0.0812 (inactive).
Turning to `O=C1OCC=C[C@H]2OC34C=CCN(c5ccc(Cl)cc5)C(=O)[C@H]3N(CCCCCCO)C(=O)[C@@H]4[C@@H]12` (stereo not given in full), the composite z-score in [1] was 1.41; in [2], -0.777; in experiment [3], -0.209; in experiment [4] it was -2.01; in [5] it was -1.57; in experiment [6] it was -0.705. Also, the composite z-score was -1.09 in the experiment with Lefty1; -0.892 in [8]; -0.557 in [10]; -0.857 in [15]; -0.0494 in experiment [16]; -1.39 with Torsin-1A (Homo sapiens) [17]. The composite z-score with Torsin-1A (Homo sapiens) [18] was -1.21; in experiment [19], -0.38. Further, the z-score is 1.82 in [7]; -0.71 (inactive) in [9]; -0.652 (inactive) in experiment [11]; 1.36 (inactive) in [12]; 1.41 (inactive) in experiment [13]; -0.0889 (inactive) in [14].
In the case of `CC(C)Cc1ccc(CN2CC[C@@H](NS(=O)(=O)c3ccccc3)C2)cc1`, the composite z-score in experiment [1] was 0.441; in experiment [2], -0.593; in experiment [3], -0.0553; in experiment [4], -1.02; in experiment [5], 0.797; in [6], -0.0321. In addition, the composite z-score in the experiment with Lefty1 is 0.477; in experiment [8] it was -0.654; in [10] it was -0.353; in experiment [15], -0.369; in experiment [16] it was -0.188; with Torsin-1A (Homo sapiens) [17], -0.957. Also, the composite z-score is -0.274 in the experiment with Torsin-1A (Homo sapiens) [18] and 1.45 in [19]. The z-score was -0.641 in experiment [7]; 0.826 (inactive) in experiment [9]; -5.08 (inactive) in [11]; -0.721 (inactive) in experiment [12]; 0.224 (inactive) in [13]; -0.138 (inactive) in [14].
